Rv3671c protease = inhibits the M. tuberculosis serine protease Rv3671c; P9WHR9; inhibition, % at 5.96 µM; 0.048% of 320,000 active; AID 2606; in the data active = inhibition above about 38%;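 also: extracellular domain of Rv3671c used as enzyme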
FadD28 FP inh = blocks FadD28 binding to the bisubstrate probe; fluorescence polarization; inhibition, % at 12.5 µM; AID 588549; 0.22% of 360,000 active; in the data active = inhibition above about 8.5%, passing the limit was not always enough; inconclusive = no clear call, values can overlap the other calls
UGM FP inh = Mtb UDP-galactopyranose mutase inhibition. P9WIQ1. purified UGM, fluorescence polarization probe displacement. inhibition, % at 10 µM. 0.06% of 320,000 active. AID 504406; in the data active = inhibition above about 10%, passing the limit was not always enough; inconclusive = no clear call, values can overlap the other calls
RecA intein inh = blocks M. tuberculosis RecA intein splicing. cell-free RecA intein splicing, fluorescence. inhibition, % (concentration not given with the values). 0.75% of 290,000 active; in the data active = inhibition above about 30%; inconclusive = no clear call, values can overlap the other calls
Target sequence (P9WHJ3 whole entry, looked up): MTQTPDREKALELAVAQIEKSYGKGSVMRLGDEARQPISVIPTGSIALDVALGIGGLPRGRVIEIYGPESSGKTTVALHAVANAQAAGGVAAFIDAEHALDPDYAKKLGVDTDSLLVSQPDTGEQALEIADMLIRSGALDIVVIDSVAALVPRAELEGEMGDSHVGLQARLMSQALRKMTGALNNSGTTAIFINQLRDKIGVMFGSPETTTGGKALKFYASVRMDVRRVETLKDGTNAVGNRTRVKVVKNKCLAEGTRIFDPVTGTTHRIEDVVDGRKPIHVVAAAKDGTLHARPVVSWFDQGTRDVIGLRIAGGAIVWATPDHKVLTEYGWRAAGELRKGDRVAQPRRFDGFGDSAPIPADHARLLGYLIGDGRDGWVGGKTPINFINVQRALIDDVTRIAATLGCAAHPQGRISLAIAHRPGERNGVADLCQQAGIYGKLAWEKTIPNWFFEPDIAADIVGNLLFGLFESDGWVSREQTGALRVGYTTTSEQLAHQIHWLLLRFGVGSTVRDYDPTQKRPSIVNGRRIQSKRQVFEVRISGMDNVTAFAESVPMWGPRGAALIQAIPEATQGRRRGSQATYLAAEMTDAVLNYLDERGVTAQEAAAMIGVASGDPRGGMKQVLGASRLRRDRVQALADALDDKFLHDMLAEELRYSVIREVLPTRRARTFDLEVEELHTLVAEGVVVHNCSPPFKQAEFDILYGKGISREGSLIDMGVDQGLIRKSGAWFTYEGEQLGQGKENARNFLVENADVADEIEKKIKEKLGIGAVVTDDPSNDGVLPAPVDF
PrP UTR inh = inhibition of PrP 5' UTR reporter expression | inhibition, % (concentration not given with the values) | 0.35% of 340,000 active | cell-based PrP 5' UTR mRNA reporter, plate reader; in the data active = inhibition above about 52%
BJeLR lethal = BJeLR cell viability loss. BJeLR (HRASV12) viability, CellTiter-Glo ATP luminescence, 48 h. AID 1554. 0.17% of 300,000 active. inhibition, % (no concentration beside the values); in the data active = inhibition above about 50%; inconclusive = no clear call, values can overlap the other calls
Of the large screens only hits and unclear results are named; the others gave an inactive call. Sampled rows, rich in hits. Any-hit rate of the full collection: about 1.3%.

CCCc1c(-c2ccc(O)cc2)nn(-c2ccc(O)cc2)c1-c1ccc(O)cc1	RecA intein inh 50.8
CC(=O)NC(Cc1ccccc1)C(=O)OCC(=O)c1ccccc1 (configuration not stated)	UGM FP inh 13
CC(C(=O)Nc1ccc(C(=O)O)c(O)c1)N1C(=O)/C(=C\c2ccco2)SC1=S (configuration not stated)	FadD28 FP inh 25.3
CC(C)n1cc(/C=N/Nc2ccc(C(=O)O)cc2)c2ccccc21	FadD28 FP inh 22
Cc1ccc(N2C(=O)c3cccc4c([N+](=O)[O-])ccc(c34)C2=O)c2cccnc12	BJeLR lethal 51.9
O=C(N/N=C/c1cn(Cc2cccc(F)c2)c2ccccc12)c1cc(O)cc(O)c1	FadD28 FP inh 17 (no result: Rv3671c protease)
COc1ccc(/C=C2/C(=O)N(Cc3ccco3)C(=O)N(C(C)C)C2=O)cc1	FadD28 FP inh 9.5 (no result: BJeLR lethal)
O=C(NC(=S)NCc1ccccc1Cl)c1cccs1	none (no result: FadD28 FP inh, RecA intein inh, BJeLR lethal)
O=C(CN1C(=O)/C(=C/c2ccco2)SC1=S)Nc1ccc(C(=O)O)c(O)c1	FadD28 FP inh 23.1
N#Cc1cnn2ccn(C3OC(CO)C(O)C3O)c12 (configuration not stated)	none
Cn1cnc(Sc2ncnc3nc[nH]c23)c1[N+](=O)[O-]	BJeLR lethal 54
CCN(CC)c1ccc(NC2CC(=O)N(CCc3ccc(OC)cc3)C2=O)cc1 (configuration not stated)	FadD28 FP inh 8.7
COc1c(F)cccc1C1=CC(=O)C[C@H](c2ccc(F)cc2)C1	none (no result: Rv3671c protease, UGM FP inh, RecA intein inh, PrP UTR inh, BJeLR lethal)
O=C(Nc1cccc2ccccc12)C(=O)C1C(=O)Nc2ccccc21 (configuration not stated)	none
COc1ccc(C(=O)C(C)OC(=O)C2CC3CCCC(C2)C3=O)cc1 (configuration not stated)	none (no result: Rv3671c protease, UGM FP inh, RecA intein inh, PrP UTR inh, BJeLR lethal)
COc1ccc([N+](=O)[O-])cc1NC(=O)COC(=O)C12CC3CC(CC(O)(C3)C1)C2	none (no result: Rv3671c protease, UGM FP inh, RecA intein inh, PrP UTR inh, BJeLR lethal)
O=C(CSc1nc(O)cc(=O)n1-c1ccccc1)Nc1nc2ccccc2s1	FadD28 FP inh 12.7
Cc1ccc(OCC(=O)Oc2ccc(C(C)C)cc2)cc1	none
O=C(CC(O)c1ccncc1)c1ccccc1O (configuration not stated)	none (no result: Rv3671c protease, UGM FP inh, RecA intein inh, BJeLR lethal)
NC(=S)NN=Cc1nccc2c(C(F)(F)C(F)(F)C(F)(F)F)cccc12	none (no result: Rv3671c protease, UGM FP inh, RecA intein inh, PrP UTR inh, BJeLR lethal)
CS(=O)(=O)c1ccc(Cl)c(NC(=O)CSc2nnc3n2CCCCC3)c1	none (no result: Rv3671c protease, UGM FP inh, RecA intein inh, PrP UTR inh, BJeLR lethal)
O=[N+]([O-])c1cccc(C(=Nc2ccccc2)NO)c1	none
COCCN(CC(=O)Nc1cccc(C)c1C)C(=O)CN1C(=O)NC2(CCCCC2)C1=O	none (no result: RecA intein inh, BJeLR lethal)
CCn1c(O)c(N=Nc2cccc(S(=O)(=O)N3CCOCC3)c2)c(=O)n(CC)c1=S	RecA intein inh 59.0
C=CCOc1ccc(C=NNc2ccc(S(=O)(=O)Nc3ccccc3C(=O)O)cc2[N+](=O)[O-])cc1OC	FadD28 FP inh 31.6 (no result: RecA intein inh, BJeLR lethal)
O=C(CCCN1C(=O)/C(=C/c2ccccc2)SC1=S)Nc1ccc(C(=O)O)c(O)c1	RecA intein inh 38
Cc1ccc(NC(=O)CNc2ccccc2N2CCCC2=O)cc1S(=O)(=O)N1CCOCC1	FadD28 FP inh 21 (no result: Rv3671c protease, UGM FP inh, RecA intein inh, BJeLR lethal)
O=c1c(Cl)c(Cl)cnn1Cc1ccc(F)cc1	RecA intein inh 35.3
C/C(CCc1ccccc1)=N\NC(=O)C(=O)Nc1cccc(Cl)c1	none
O=C(OCn1ncc(Br)c(Br)c1=O)c1c(F)cccc1F	RecA intein inh 53.2 (no result: FadD28 FP inh, PrP UTR inh)
CN(C)c1ccc2nc3c(=O)[nH]c(=O)nc-3n(CC(O)C(O)C(O)CO)c2c1 (configuration not stated)	UGM FP inh 61
CCN1CCN(Cc2ccc(NC(=O)c3ccc(C)c(NC(=O)c4nccn4C)c3)cc2C(F)(F)F)CC1	none
N#Cc1c(N2CCN(c3ccc([N+](=O)[O-])cc3)CC2)[n+](=O)c2ccc(Cl)cc2n1[O-]	none (no result: Rv3671c protease, UGM FP inh, RecA intein inh, BJeLR lethal)
CCc1nn(C(CC)C(=O)NCc2cccc(OC)c2)c(=O)c2cc3occc3n12 (configuration not stated)	none
O=C1NC(=S)N(c2ccccc2)C(=O)/C1=C/c1ccco1	FadD28 FP inh 11
CCN(CC)c1ccc2c(-c3ccc(S(=O)(=O)O)cc3S(=O)(=O)[O-])c3ccc(=[N+](CC)CC)cc-3oc2c1	Rv3671c protease active, FadD28 FP inh 135.4, UGM FP inh 92.7
Nc1nc2n(n1)C(=O)CC(c1ccc(Cl)cc1)N2 (configuration not stated)	none
Cc1ccc(NC(=O)CN2C(=O)S/C(=C\c3ccc(-c4cccc(C(=O)O)c4C)o3)C2=O)cc1C	FadD28 FP inh 11.5 (no result: Rv3671c protease, UGM FP inh, RecA intein inh, BJeLR lethal)
COc1ccc(/C=C2\SC(=S)N(CCC(=O)Nc3cccc(O)c3)C2=O)cc1OC	none
COc1cc2c(cc1OC)C1(NCC2)C(=O)Nc2ccccc21 (configuration not stated)	none
CCc1ccc(C(=O)/C=C/c2ccc([N+](=O)[O-])o2)cc1	BJeLR lethal 58.7
Cc1ccc(S(=O)(=O)NCC(=O)OCCOc2cccc(Cl)c2)cc1	none (no result: RecA intein inh, BJeLR lethal)
O=C(CCC(=O)c1ccc(F)cc1)Nc1cccc(S(=O)(=O)Nc2cccc(Cl)c2)c1	none
Cc1c(Br)cccc1NC(=O)C1(C)CCN1Cc1ccccc1OC(F)F (configuration not stated)	none (no result: Rv3671c protease, UGM FP inh, RecA intein inh, PrP UTR inh, BJeLR lethal)
COc1cc(C2NC(=O)C(C#N)=C(Nc3cccc(C)c3)S2)ccc1O (configuration not stated)	RecA intein inh 87.0
COc1cccc(C(=O)OCC(=O)NC(=O)NC2CCCC2)c1O	FadD28 FP inh 11.9
Cc1cc(C(=O)Nc2cnc3ccccc3c2)ccc1[N+](=O)[O-]	none
CN(CC(=O)Nc1ccc(C#N)cc1)CC(=O)Nc1ccc(N2CCOCC2)cc1	none
O=C(CCN1C(=O)/C(=C\c2ccccc2F)SC1=S)Nc1ccc(C(=O)O)c(O)c1	RecA intein inh 32
C=CC(C)(C)c1c2occc2c(O)c2ccc(=O)oc12	FadD28 FP inh 14.2 (no result: UGM FP inh, RecA intein inh, BJeLR lethal)
COCc1[nH]nc2c1C(c1ccccc1F)C(C#N)=C(N)O2 (configuration not stated)	RecA intein inh 35
COc1ccc(/C=N/NC(=O)c2nn(-c3ccc(C)c(C)c3)c(=O)c3ccccc23)cc1	none
O=C(NC1CCCCC1)c1cccc2c1C(=O)c1ccc(N3CCC(Cc4ccccc4)CC3)cc1S2(=O)=O	UGM FP inh 19.1 (no result: RecA intein inh, BJeLR lethal)
Nc1ccc(C(=O)N/N=C/c2cn(Cc3ccc(F)cc3)c3ccccc23)cc1	none (no result: Rv3671c protease)
COCC(=O)N(C)C[C@H]1Oc2cc(C#Cc3cccnc3)ccc2S(=O)(=O)N([C@H](C)CO)C[C@H]1C	none (no result: Rv3671c protease, UGM FP inh, RecA intein inh, PrP UTR inh, BJeLR lethal)
O=C(NCc1ccc(Cl)c(Cl)c1)c1cc(C2CCCCN2C(=O)OCCF)on1 (configuration not stated)	none (no result: Rv3671c protease, UGM FP inh, RecA intein inh, PrP UTR inh, BJeLR lethal)

High-throughput results (PubChem BioAssay)
